Records with an inconclusive call do not appear. The source made the active and inactive calls. Unless noted, calls follow the shape of the dose curve; as a rule, active = well fitted curve in the direction sought with a large enough effect in the repeat runs; inconclusive = weak or mixed curves; inactive = no such curve, though single readings can be large; an effect the other way counts as inactive or inconclusive.
Assays:
[1] = molecular target: Thyrotropin-releasing hormone receptor (Homo sapiens) (UniProt P34981); assay: qHTS assay to identify small molecule agonists of the thyrotropin-releasing hormone receptor (TRHR) signaling pathway (AID 1346891; calls by dose curve;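 also: HEK293 cells expressing TRHR with calcium dye readout; series mostly up to about 58 µM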)
How it was run: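 Agonist-mode calcium mobilisation screen: TRHR-transfected HEK293 cells cultured overnight (18 h), dye-loaded for 2 h at 37 °C, exposed to compounds, and monitored by fluorescence for 3 min.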

[2] = Human pregnane X receptor (PXR) small molecule agonists, qHTS cell viability counter screen (AID 1346977); also: nearly all actives have a fitted effect of over 50% in size
How it was run: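 Measures live-cell protease fluorescence (CellTiter-Fluor) in PXR-Luc HepG2 cells treated 24hr with compounds at 37C. Cells had 5hr to attach before pin transfer of DMSO solutions.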

[3] = Caspase-3/7 induction in HepG2 cells by small molecules, qHTS assay (AID 1346978); also: nearly all actives have a fitted effect of over 15% in size
How it was run: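 Caspase-3/7 induction was measured by Caspase-Glo 3/7 luminescence (30 min, room temperature) after a 17 hr compound exposure of wild-type HepG2 cells seeded at 2,000 per well and pre-incubated 5 hr.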

[4] = Caspase-3/7 induction in CHO-K1 cells by small molecules, qHTS cell viability counter screen (AID 1346979); also: nearly all actives have a fitted effect of over 35% in size
How it was run: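 In the same wells as the caspase read, viability of compound-treated wild-type CHO-K1 cells was assessed using CellTiter-Fluor, added after 16hr at 37C and measured by fluorescence following 1hr further incubation.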

[5] = Caspase-3/7 induction in CHO-K1 cells by small molecules, qHTS assay (AID 1346980); also: nearly all actives have a fitted effect of over 15% in size
How it was run: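 Luminescent Caspase-Glo 3/7 read (30min, room temperature) quantified apoptosis induction. Cells were wild-type CHO-K1, treated with compound for 17hr at 37 C and 5% CO2.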

[6] = Caspase-3/7 induction in HepG2 cells by small molecules, qHTS cell viability counter screen (AID 1346981); also: series mostly up to about 92 µM; nearly all actives have a fitted effect of over 30% in size
How it was run: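 Wild-type HepG2 cells, 2,000/well, settled 5 hr at 37 C, 5% CO2 before compound addition. Viability read by CellTiter-Fluor fluorescence, reagent added after 16 hr compound exposure, then 1 hr at 37C, in the same wells as the caspase read.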

[7] = molecular target: Nuclear receptor subfamily 1 group I member 2 (Homo sapiens) (UniProt O75469); assay: Human pregnane X receptor (PXR) small molecule agonists, qHTS assay (AID 1346982); also: nearly all actives have a fitted effect of over 35% in size
How it was run: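 PXR-Luc HepG2 reporter cells (CYP3A4-driven luciferase) in 5% charcoal-stripped FBS medium, plated 5 h before compound addition, then treated 24 h at 37C. Luciferase read by ONE-Glo luminescence after 30 min at room temperature.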

[8] = molecular target: Cytochrome P450 2D6 (Homo sapiens) (UniProt P10635); assay: Cytochrome P450 Family 2 Subfamily D Member 6 (CYP2D6) small molecule antagonists: luciferase reporter qHTS assay (AID 1671196); also: nearly all actives have a fitted effect of over 50% in size; also: potency is read from the fitted curve at half-maximal effect; as to activity change, negative = inhibition: series mostly up to about 120 µM
How it was run: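 Cell-free P450-Glo system: CYP2D6 with proluciferin substrate was pre-incubated with compound for 10 min, then reacted with NADPH regeneration for 1 h at room temperature. Luciferin product was detected after 20 min, and data were reported as relative luminescence units.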

[9] = molecular target: Cytochrome P450 2C19 (Homo sapiens) (UniProt P33261); assay: Cytochrome P450 Family 2 Subfamily C Member 19 (CYP2C19) small molecule antagonists: luciferase reporter qHTS assay (AID 1671197); also: nearly all actives have a fitted effect of over 65% in size; also: potency is read from the fitted curve at half-maximal effect; as to activity change, negative = inhibition: series mostly up to about 120 µM
How it was run: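 Light output is proportional to CYP2C19 activity: proluciferin substrate is converted to luciferin, then detected by a luciferin detection reagent that also stops the 1 h, 37C NADPH-driven reaction. Ketoconazole serves as positive control.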

[10] = molecular target: Cytochrome P450 2C9 (Homo sapiens) (UniProt P11712); assay: Cytochrome P450 Family 2 Subfamily C Member 9 (CYP2C9) small molecule antagonists: luciferase reporter qHTS assay (AID 1671198); also: nearly all actives have a fitted effect of over 50% in size; also: potency is read from the fitted curve at half-maximal effect; as to activity change, negative = inhibition: series mostly up to about 120 µM
How it was run: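 Enzyme-substrate mix preincubated with compound 10 min at room temperature; reaction started with NADPH regeneration solution, 1 h 37C. Luminescent luciferin product read after 20 min detection reagent.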

[11] = molecular target: Cytochrome P450 1A2 (Homo sapiens) (UniProt P05177); assay: Cytochrome P450 Family 1 Subfamily A Member 2 (CYP1A2) small molecule antagonists: luciferase reporter qHTS assay (AID 1671199); also: series mostly up to about 120 µM; nearly all actives have a fitted effect of over 50% in size
How it was run: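 P450-Glo CYP1A2 enzyme–proluciferin substrate mix with compound 10 min at room temperature, then NADPH regeneration 1 h at room temperature. Luciferin detection reagent added, luminescence read after 20 min; furafylline positive control.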

[12] = molecular target: Voltage-gated inwardly rectifying potassium channel KCNH2 (Homo sapiens) (UniProt Q12809); assay: Human Ether-a-go-go-Related Gene (hERG) channel small molecule antagonists: fluorescence cell-based qHTS assay (AID 1671200)
How it was run: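 Quantitative HTS in hERG-U2OS cells: thallium entry through the channel reports activity, read as continuous 480/540 nm fluorescence over 2 min after stimulus addition.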

[13] = molecular target: Cytochrome P450 3A4 (Homo sapiens) (UniProt P08684); assay: Cytochrome P450 Family 3 Subfamily A Member 4 (CYP3A4) small molecule antagonists: luciferase reporter qHTS assay (AID 1671201)
How it was run: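 Inhibition of CYP3A4 is measured as loss of light: the enzyme converts a proluciferin substrate to luciferin, detected luminescently. Reaction ran 1 h at room temperature with NADPH regeneration after a 10 min compound preincubation.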

[14] = molecular target: Nuclear receptor subfamily 1 group I member 2 (Rattus norvegicus) (UniProt Q9R1A7); assay: Rat pregnane X receptor (rPXR) activation by small molecules, qHTS assay (AID 1346983); details: rPXR luciferase reporter cells, One-Glo luminescence, 24 h; max activation: hits give high values; also: nearly all actives have a fitted effect of over 20% in size
How it was run: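 Luminescent readout (One-Glo luciferase, 30 min room temperature) followed 24 hr compound treatment at 37 C of rPXR cells plated 2,000 per well and preincubated 5hr; qHTS format with compounds delivered in DMSO.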

[15] = molecular target: Nuclear receptor subfamily 1 group I member 2 (Homo sapiens) (UniProt O75469); assay: CYP3A4 induction through human pregnane X receptor (PXR) by small molecules, qHTS assay (AID 1346984); also: nearly all actives have a fitted effect of over 40% in size
How it was run: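 DPX-2 HepG2 cells carrying a PXR response element and CYP3A4-promoter luciferase construct, treated with compounds 24 hr at 37C. Then P450-Glo CYP3A4 Luciferin-IPA substrate (3uM final) for 3 hr at 37C, One-Glo added, luminescence read.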

[16] = molecular target: Nuclear receptor subfamily 1 group I member 2 (Homo sapiens) (UniProt O75469); assay: Human pregnane X receptor (PXR) activation by small molecules, qHTS assay (AID 1346985); also: nearly all actives have a fitted effect of over 40% in size
How it was run: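 DPX-2 cells (HepG2 co-transfected with a PXR response element and a CYP3A4-promoter luciferase construct) were seeded at 2,000 per well, rested 5 hr at 37C, then exposed to DMSO-dissolved compounds for 24 hr. Activation was read as luciferase luminescence.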
% is scaled to controls: 0 for no effect and ±100 for the full control effect.

Thyrotropin-releasing hormone receptor (Homo sapiens), sequence (P34981 whole entry, looked up): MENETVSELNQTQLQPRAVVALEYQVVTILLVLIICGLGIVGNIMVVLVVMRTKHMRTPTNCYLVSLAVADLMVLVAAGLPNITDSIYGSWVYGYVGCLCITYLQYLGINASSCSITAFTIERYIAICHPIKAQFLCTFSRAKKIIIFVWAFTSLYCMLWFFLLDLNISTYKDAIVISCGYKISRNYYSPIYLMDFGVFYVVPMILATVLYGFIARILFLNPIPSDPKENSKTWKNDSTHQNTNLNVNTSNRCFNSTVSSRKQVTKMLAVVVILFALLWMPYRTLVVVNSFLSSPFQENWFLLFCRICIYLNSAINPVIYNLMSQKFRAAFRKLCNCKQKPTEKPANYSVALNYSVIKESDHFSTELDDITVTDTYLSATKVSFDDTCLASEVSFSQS
Cytochrome P450 2C9 (Homo sapiens), sequence (P11712 whole entry, looked up): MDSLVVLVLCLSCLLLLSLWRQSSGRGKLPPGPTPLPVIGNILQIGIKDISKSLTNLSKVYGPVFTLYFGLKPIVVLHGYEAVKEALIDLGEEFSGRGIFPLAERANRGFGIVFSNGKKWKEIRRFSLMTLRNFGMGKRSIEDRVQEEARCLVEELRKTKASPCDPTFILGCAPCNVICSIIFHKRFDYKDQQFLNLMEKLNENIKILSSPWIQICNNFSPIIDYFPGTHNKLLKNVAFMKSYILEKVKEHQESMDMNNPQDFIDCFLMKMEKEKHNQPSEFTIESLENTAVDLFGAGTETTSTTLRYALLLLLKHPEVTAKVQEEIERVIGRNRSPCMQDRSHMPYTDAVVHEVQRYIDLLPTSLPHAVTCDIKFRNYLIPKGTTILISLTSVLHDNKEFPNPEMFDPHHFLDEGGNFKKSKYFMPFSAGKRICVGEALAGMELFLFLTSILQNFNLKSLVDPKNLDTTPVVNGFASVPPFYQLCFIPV
Nuclear receptor subfamily 1 group I member 2 (Homo sapiens), sequence (O75469 whole entry, looked up): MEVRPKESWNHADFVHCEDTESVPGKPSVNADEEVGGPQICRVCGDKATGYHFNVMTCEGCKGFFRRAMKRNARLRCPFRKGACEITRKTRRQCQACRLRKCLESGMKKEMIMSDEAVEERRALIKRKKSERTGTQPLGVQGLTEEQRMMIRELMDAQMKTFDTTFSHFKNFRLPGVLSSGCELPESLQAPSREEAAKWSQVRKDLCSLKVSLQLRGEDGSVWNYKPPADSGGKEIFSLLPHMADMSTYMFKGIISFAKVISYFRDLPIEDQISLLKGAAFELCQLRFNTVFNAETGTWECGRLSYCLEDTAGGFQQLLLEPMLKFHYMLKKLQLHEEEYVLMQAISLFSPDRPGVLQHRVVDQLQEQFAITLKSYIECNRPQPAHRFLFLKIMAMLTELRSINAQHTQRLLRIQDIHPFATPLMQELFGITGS
Voltage-gated inwardly rectifying potassium channel KCNH2 (Homo sapiens), sequence (Q12809 whole entry, looked up): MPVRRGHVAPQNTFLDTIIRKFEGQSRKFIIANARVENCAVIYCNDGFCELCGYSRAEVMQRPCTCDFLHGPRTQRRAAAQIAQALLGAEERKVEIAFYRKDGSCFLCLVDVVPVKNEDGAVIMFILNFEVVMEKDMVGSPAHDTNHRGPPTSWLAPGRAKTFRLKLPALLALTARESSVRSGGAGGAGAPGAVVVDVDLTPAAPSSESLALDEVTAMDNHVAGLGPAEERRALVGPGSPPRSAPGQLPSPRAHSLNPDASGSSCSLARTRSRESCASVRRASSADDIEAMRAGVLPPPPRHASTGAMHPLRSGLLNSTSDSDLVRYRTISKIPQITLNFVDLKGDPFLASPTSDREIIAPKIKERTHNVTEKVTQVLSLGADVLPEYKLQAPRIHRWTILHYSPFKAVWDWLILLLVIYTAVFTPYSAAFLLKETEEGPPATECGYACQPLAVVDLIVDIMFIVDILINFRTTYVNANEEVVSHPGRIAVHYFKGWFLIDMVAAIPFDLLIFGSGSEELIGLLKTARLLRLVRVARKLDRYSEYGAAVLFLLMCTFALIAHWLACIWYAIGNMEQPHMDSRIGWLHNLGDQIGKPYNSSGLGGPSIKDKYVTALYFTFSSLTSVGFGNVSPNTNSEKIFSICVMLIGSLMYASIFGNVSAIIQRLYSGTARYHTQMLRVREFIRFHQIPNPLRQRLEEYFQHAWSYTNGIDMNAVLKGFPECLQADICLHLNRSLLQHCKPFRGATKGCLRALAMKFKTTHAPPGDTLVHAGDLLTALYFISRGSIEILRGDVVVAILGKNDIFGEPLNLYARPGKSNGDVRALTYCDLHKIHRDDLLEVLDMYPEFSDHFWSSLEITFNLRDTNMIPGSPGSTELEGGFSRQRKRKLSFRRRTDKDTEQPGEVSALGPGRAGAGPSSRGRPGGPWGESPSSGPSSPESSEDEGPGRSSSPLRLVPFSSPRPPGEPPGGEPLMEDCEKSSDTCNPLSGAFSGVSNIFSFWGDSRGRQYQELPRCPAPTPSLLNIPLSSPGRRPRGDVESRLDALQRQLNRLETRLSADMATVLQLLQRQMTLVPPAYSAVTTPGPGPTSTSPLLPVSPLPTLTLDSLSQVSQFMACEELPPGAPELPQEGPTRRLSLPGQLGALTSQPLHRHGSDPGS
Cytochrome P450 1A2 (Homo sapiens), sequence (P05177 whole entry, looked up): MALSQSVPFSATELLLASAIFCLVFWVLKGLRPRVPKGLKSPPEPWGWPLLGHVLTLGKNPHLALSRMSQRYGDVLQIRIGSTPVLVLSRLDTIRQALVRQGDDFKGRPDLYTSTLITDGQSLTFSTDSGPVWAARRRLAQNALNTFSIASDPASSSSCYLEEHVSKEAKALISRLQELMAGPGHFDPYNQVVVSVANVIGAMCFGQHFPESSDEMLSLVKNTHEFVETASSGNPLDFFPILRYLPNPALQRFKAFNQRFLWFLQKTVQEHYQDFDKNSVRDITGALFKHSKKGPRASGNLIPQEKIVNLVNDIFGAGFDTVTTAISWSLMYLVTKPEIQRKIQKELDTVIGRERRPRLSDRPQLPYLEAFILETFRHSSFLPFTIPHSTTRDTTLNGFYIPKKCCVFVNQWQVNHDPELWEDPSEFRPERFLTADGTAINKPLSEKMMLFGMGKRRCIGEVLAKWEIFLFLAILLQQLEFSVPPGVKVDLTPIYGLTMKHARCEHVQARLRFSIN
Cytochrome P450 2C19 (Homo sapiens), sequence (P33261 whole entry, looked up): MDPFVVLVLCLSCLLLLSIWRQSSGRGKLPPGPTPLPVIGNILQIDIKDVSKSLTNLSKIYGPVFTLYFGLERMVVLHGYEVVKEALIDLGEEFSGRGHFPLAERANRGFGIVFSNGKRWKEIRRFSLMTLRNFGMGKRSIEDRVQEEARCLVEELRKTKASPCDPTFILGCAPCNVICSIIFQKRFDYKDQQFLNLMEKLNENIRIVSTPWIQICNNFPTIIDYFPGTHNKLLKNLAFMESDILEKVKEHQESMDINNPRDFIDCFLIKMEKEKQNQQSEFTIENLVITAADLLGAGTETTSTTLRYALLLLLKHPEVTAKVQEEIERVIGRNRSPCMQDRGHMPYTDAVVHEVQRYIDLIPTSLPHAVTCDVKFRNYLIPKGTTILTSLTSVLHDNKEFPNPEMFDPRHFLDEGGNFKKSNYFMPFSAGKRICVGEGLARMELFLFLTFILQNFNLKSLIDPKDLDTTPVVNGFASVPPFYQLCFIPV
Cytochrome P450 3A4 (Homo sapiens), sequence (P08684 whole entry, looked up): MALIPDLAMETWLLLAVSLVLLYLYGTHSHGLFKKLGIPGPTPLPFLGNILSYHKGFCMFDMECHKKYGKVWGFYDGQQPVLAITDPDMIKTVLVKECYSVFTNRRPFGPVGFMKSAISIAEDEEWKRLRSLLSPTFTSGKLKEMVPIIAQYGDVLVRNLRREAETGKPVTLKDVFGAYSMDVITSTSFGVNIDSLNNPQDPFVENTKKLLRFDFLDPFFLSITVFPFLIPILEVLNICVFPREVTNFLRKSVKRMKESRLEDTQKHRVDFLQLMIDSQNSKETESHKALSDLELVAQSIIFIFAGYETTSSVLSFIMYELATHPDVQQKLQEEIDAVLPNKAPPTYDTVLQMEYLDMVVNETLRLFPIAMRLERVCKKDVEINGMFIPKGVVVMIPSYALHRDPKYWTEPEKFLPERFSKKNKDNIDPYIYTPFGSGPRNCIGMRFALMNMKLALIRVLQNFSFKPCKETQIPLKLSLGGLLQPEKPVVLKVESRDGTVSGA
Cytochrome P450 2D6 (Homo sapiens), sequence (P10635 whole entry, looked up): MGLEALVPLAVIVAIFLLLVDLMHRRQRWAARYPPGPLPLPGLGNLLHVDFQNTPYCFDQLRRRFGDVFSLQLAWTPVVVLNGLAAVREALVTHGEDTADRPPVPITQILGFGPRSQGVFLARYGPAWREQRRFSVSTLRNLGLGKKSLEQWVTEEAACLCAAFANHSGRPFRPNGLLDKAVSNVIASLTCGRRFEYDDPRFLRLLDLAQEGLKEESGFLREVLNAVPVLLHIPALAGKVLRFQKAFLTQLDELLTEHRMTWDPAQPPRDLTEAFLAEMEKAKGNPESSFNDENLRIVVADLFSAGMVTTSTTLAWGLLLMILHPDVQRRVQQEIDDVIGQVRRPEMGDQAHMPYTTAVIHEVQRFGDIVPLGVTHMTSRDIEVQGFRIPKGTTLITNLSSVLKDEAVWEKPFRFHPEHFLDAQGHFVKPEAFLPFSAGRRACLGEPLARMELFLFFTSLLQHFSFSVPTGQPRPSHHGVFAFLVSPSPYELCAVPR
Nuclear receptor subfamily 1 group I member 2 (Rattus norvegicus), sequence (Q9R1A7 whole entry, looked up): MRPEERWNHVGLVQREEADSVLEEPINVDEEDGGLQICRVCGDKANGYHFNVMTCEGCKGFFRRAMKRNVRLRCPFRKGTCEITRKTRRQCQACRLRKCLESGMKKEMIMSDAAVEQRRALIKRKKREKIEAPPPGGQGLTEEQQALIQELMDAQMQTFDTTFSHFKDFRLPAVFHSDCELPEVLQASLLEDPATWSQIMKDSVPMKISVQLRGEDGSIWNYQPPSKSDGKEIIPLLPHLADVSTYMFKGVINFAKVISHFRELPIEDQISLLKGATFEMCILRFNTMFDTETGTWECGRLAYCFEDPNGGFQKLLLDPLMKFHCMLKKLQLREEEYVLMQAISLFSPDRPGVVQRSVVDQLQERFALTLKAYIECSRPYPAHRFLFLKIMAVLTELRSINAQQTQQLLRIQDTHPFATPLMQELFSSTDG

CC(O)CN(CCCN(C)C)CCCN(C)C (centres undefined)
inactive: outcome [1] | Potency [2] | outcome [3] | Potency [4] | outcome [5] | outcome [6] | Potency [7] | Potency [8] | Potency [9] | Potency [10] | Potency [11] | Potency [12] | Potency [13]

C[C@H]1O[C@@H](n2cc(F)c(=O)[nH]c2=O)[C@H](O)[C@@H]1O
inactive: outcome [1] | Potency [2] | outcome [3] | Potency [4] | outcome [5] | outcome [6] | Potency [7] | max activation [14] -1.26% | Potency [15] | Potency [16] | Potency [9] | Potency [10] | Potency [11] | Potency [12] | Potency [13]

NCCNC(=O)c1ccc(Cl)cn1
inactive: outcome [1] | Potency [2] | outcome [3] | Potency [4] | outcome [5] | outcome [6] | Potency [7] | Potency [15] | Potency [16] | Potency [9] | Potency [10] | Potency [12] | Potency [13]

CC(C)[C@H](N)C(=O)OCCOCn1cnc2c(=O)[nH]c(N)nc21
inactive: outcome [1] | Potency [2] | outcome [3] | Potency [4] | outcome [5] | outcome [6] | Potency [7] | max activation [14] -4.04% | Potency [15] | Potency [16] | Potency [8] | Potency [9] | Potency [10] | Potency [11] | Potency [12]

Cc1ncc(CSSCc2cnc(C)c(O)c2CO)c(CO)c1O
inactive: outcome [1] | Potency [2] | outcome [3] | Potency [4] | outcome [5] | outcome [6] | Potency [7] | Potency [15] | Potency [16] | Potency [12]
active: Potency [8] 6.17 µM | Potency [9] 15.5 µM | Potency [10] 8.71 µM

O=C(O)c1ccc[n+]([O-])c1
inactive: outcome [1] | Potency [2] | outcome [3] | Potency [4] | outcome [5] | outcome [6] | Potency [7] | Potency [15] | Potency [16] | Potency [8] | Potency [10] | Potency [11] | Potency [12] | Potency [13]

NCC[C@H](O)C(=O)N[C@@H]1C[C@H](N)[C@@H](O[C@H]2O[C@H](CN)[C@@H](O)[C@H](O)[C@H]2O)[C@H](O)[C@H]1O[C@H]1O[C@H](CO)[C@@H](O)[C@H](N)[C@H]1O
inactive: activation [1] -0.0262% [at 0.218 µM] | activity change, negative = cytotoxicity [2] -0.464% [at 0.349 µM] | caspase activation [3] -1.92% [at 0.349 µM] | activity change, negative = cytotoxicity [4] -5.52% [at 0.349 µM] | caspase-3/7 activation [5] -0.155% [at 0.349 µM] | activity change, negative = cytotoxicity [6] -0.33% [at 0.349 µM] | activation [7] -0.318% [at 0.349 µM] | Potency [15] | Potency [16] | activity change, negative = inhibition [8] -0.464% [at 0.435 µM] | activity change, negative = inhibition [9] 3.5% [at 0.435 µM] | activity change, negative = inhibition [10] 0.45% [at 0.435 µM] | activity change, negative = inhibition [11] 12.4% [at 0.435 µM] | activity change, negative = inhibition [12] 0.203% [at 0.29 µM] | activity change, negative = inhibition [13] 8.51% [at 0.435 µM]

C=CCSCC1Nc2cc(Cl)c(S(N)(=O)=O)cc2S(=O)(=O)N1 (centres undefined)
inactive: outcome [1] | Potency [2] | outcome [3] | Potency [4] | outcome [5] | outcome [6]

From PubChem BioAssay (Tox21)
